Shown are actives, neighbours in structure and some others; about 2.8% of the full set was active somewhere.
Pol iota inh = qHTS for Inhibitors of Polymerase Iota. DNA polymerase iota (Homo sapiens), Q9UNA4. Pol iota fluorescent replication assay, 10 min. Potency, µM (series often up to 115 µM), most hits filed as inhibitors. 390,000 compounds, 1% hits
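Fluorescent replication assay read twice, at 0 min and 10 min after adding 50 nM (final) substrate. Enzyme (10 nM) and compounds were first incubated 15 min at room temperature; enzyme-free buffer wells were negative controls.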
PI5P4K alpha inh = qHTS for Inhibitors of phosphatidylinositol 5-phosphate 4-kinase (PI5P4K) | Phosphatidylinositol 5-phosphate 4-kinase type-2 alpha (Homo sapiens), P48426 | AID 652105, 2013 | max response, % | PI5P4Kalpha enzyme, ADP-Glo luminescence, 60 min; stronger effect = lower value | 330,000 compounds, 1.2% hits; active = max response of -50% or lower; inconclusive = between -30% and -50%; inactive = -30% or higher; note: value at the top dose of about 77 µM
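Single end-point luminescence (ADP-Glo) quantified ADP from PI5P4Kalpha turnover; ATP 5 microM final, 1 h at RT, 0.1% CHAPS and 0.28 mM EGTA in HEPES pH 7.4.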
POLH inh = qHTS for Inhibitors of Polymerase Eta | recombinant Pol eta, fluorescent DNA replication assay | AID 588591, 2011 | 390,000 compounds, 1.2% hits | Potency, µM (highest dose often 114 µM), actives largely listed as inhibitors | DNA polymerase eta (Homo sapiens), Q9Y253
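Pol eta at 10 nM preincubated with compounds 15 min at room temperature; reaction started with fluorescent substrate (50 nM final) and read kinetically at 0 and 10 min.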
Pol kappa inh = qHTS for Inhibitors of Polymerase Kappa; 400,000 compounds, 0.53% hits; DNA polymerase kappa (Homo sapiens), Q9UBT6; AID 588579, 2011; Potency, µM (series often up to 107 µM), actives largely listed as inhibitors; purified Pol kappa, fluorescent DNA synthesis assay, 10 min
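Activity was followed as the change in fluorescence between reads at 0 and 10 min after starting the reaction with 50 nM substrate. Beforehand, 10 nM polymerase had been preincubated with compound for 15 min at room temperature.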
WRN helicase inh = qHTS for Inhibitors of WRN Helicase | Bifunctional 3'-5' exonuclease/ATP-dependent helicase WRN (Homo sapiens), Q14191 | WRN helicase unwinding, fluorescent forked duplex, kinetic | Potency, µM (doses to about 114 µM), hits mostly inhibitors | 360,000 compounds, 0.46% hits | AID 651768, 2012; note: nearly all actives have a fitted effect of over 55% in size
Target sequence (Q14191 whole entry, looked up): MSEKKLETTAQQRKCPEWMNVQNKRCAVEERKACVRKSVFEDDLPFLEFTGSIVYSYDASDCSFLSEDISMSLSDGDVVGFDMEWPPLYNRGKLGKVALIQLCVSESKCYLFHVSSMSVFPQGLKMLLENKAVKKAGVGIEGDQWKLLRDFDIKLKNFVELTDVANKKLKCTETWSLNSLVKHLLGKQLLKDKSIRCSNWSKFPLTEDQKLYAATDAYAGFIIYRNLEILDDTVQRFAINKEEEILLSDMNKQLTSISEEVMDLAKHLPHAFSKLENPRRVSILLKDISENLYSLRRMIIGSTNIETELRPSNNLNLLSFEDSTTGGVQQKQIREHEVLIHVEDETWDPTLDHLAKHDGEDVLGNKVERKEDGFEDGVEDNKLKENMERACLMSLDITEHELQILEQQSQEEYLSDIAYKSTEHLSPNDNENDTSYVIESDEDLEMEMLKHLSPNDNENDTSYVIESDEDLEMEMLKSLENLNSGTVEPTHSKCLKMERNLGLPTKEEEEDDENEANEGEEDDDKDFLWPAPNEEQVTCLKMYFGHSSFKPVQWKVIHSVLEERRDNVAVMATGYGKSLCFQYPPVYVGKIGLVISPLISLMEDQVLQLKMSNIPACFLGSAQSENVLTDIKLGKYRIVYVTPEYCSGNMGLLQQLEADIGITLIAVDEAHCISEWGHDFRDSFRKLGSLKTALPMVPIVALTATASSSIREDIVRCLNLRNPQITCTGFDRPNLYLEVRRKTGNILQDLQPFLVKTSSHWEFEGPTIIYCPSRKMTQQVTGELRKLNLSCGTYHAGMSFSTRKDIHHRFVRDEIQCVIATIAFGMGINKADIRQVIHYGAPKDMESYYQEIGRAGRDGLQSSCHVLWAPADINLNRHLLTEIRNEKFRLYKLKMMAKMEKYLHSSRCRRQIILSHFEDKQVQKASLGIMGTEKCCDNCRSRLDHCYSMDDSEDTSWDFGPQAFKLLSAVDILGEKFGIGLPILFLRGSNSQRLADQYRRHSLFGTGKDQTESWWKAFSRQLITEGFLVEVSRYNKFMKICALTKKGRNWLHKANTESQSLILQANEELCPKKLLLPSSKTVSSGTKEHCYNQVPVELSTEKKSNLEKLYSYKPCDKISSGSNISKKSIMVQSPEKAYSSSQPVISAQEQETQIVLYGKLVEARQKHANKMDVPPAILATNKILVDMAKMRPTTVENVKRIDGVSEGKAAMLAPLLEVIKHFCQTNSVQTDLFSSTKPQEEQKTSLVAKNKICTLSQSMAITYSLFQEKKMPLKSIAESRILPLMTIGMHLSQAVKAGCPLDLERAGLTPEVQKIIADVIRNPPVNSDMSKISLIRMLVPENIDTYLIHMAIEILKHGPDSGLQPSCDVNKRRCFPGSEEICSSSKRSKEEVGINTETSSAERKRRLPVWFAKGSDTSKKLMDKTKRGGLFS
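Kinetic fluorescence helicase assay: unwinding of a quenched forked DNA duplex (100 nM final) with 2 mM ATP final raises red fluorescence (525/598 nm). Compounds sat 15 min at room temperature with 20 nM WRN beforehand.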
POLB inh = qHTS Assay for Inhibitors of DNA Polymerase Beta; P06746; Potency, µM (top dose mostly 114 µM), actives largely listed as inhibitors; 340,000 compounds, 1.3% hits; Pol beta primer extension/strand displacement, fluorescence kinetic; AID 485314, 2010
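Kinetic readout of DNA synthesis with strand displacement by Pol beta. Compound and 10 nM enzyme sit 15 min at room temperature; 50 nM substrate starts the reaction, read immediately and at 10 min.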
Hits are given with their value; 0 = inactive; ? = inconclusive; - = no result given; [ ] = remark or other dose. Unless noted, calls come from the whole dose curve; as a rule, active = well fitted curve in the direction sought with a large enough effect; inconclusive = small, poorly fitted or top-dose-only effect, or another doubt; inactive = no such curve, though single readings can be large; an effect the other way counts as inactive or inconclusive.

SMILES	Pol iota inh	PI5P4K alpha inh	POLH inh	Pol kappa inh	WRN helicase inh	POLB inh
CNc1ccc(Br)cc(C(=O)/C=C/c2ccc(OC)cc2OC)c1=O	11µM	?	45µM	?	?	?
COc1cccc(/C=N/NC(=O)c2ccc(N3CCCC3=O)cc2)c1	?	0	0	?	0	25µM
CC(=O)OCCNc1cc(SCc2ccco2)c2nonc2c1[N+](=O)[O-]	18µM	?	?	79µM	?	?
O=C(N/N=C\c1cccnc1)c1cc(-c2ccc(Cl)s2)[nH]n1	?	0	?	0	?	14µM
Cn1c(SCC(=O)NCC2CCCO2)nc2scc(-c3ccccc3)c2c1=O (stereo unspecified)	0	0	0	0	0	-
Cc1ccc(NC(=O)c2c(C)oc3c2C2=NCCN2C=N3)cc1F	0	-	0	0	-	0
COc1ccc(N2C(N)=C(C#N)C(c3cc(CN4CCOCC4)cs3)C3=C2CCCC3=O)cc1 (stereo unspecified)	0	-	0	0	-	0
CN(C)c1ccc(C=c2c3cc([N+](=O)[O-])ccc3n3c2cc(-c2ccccc2)[n+]3C)cc1	?	-78	0	0	35µM	-
O=C(Nc1ccc(Oc2ccccc2)nc1)C1CCCCN1Cc1ccco1 (stereo unspecified)	0	0	0	0	0	0
CCCCn1c(N)c(N(CCOC)C(=O)CN(C)CC(=O)Nc2ccc(Cl)c(Cl)c2)c(=O)[nH]c1=O	?	0	0	0	0	-
CC(=O)Oc1ccc(C(=O)COC(=O)CNC(=O)COc2ccccc2C)cc1	0	-	-	0	-	-
CCc1ccc(C2=C(C)C(N3CCC(C(=O)Nc4ccc(F)cc4)CC3)=NS2(=O)=O)cc1	?	-	-	0	-	22µM
Cc1cc([N+](=O)[O-])c2[nH]c(C(=O)N/N=C/c3ccccc3C(=O)O)c(-c3ccccc3)c2c1	0	-	45µM	0	?	28µM
O=C(COc1ccccc1[N+](=O)[O-])Nc1cccc(C(=O)Nc2ccccc2C(=O)O)c1	0	-63	?	0	0	0
O=C(O)c1ccc2c(c1)C(=O)N(Cc1ccco1)C2=O	?	-69.3	?	0	0	0
COC(CNC(=O)c1ccc2c3c(onc13)-c1ccccc1C2=O)OC	18µM	0	?	0	50µM	0
CCCCCCCCCCCCOC(=O)N1CCN(/[N+]([O-])=N/Oc2ccc([N+](=O)[O-])cc2[N+](C)=O)CC1	0	-	-	0	-	-
O=C(O)C1CCCN1S(=O)(=O)c1ccc(Cl)c(Cl)c1 (stereo unspecified)	?	-	0	0	0	0
Cc1nn(-c2cccc(C(F)(F)F)c2)c(Cl)c1/C=N/Nc1cccc(C(=O)O)c1	0	0	0	0	0	56µM
Cn1c2ccccc2c2cnn(CC(=O)NCCCN3CCCCC3)c(=O)c21	0	-	0	0	-	0
COc1ccc(C(CC(=O)N2CCCC(C)C2)c2c(OC)cc(OC)c3c(-c4ccccc4)cc(=O)oc23)cc1 (stereo unspecified)	50µM	?	25µM	79µM	?	35µM
Cn1cc(-c2nc3cnc(OCc4ccccc4)nc3n(CCC#N)c2=O)c2ccccc21	-	-	-	0	-	-
Cc1ccc(C)c(Cn2c3ccccc3c3cnn(CC(=O)NCc4ccccc4)c(=O)c32)c1	0	-	0	0	-	0
CCCNC(=O)COc1coc(CN2CCN(c3cccc(Cl)c3)CC2)cc1=O	0	0	0	0	0	0
Cc1cccc(-c2nnn3c2nc(NCCc2ccc(S(N)(=O)=O)cc2)c2ccccc23)c1	?	0	?	0	0	10µM
SMILES	Pol iota inh	PI5P4K alpha inh	POLH inh	Pol kappa inh	WRN helicase inh	POLB inh
COc1ccc(C=O)cc1CSc1ccccn1	0	0	0	0	0	0
CCN(CC)c1nc2ccccc2n2cnnc12	89µM	0	0	0	0	0
O=C(NCc1ccccc1F)C1CCN(Cc2cc3ccccc3n2Cc2cccc(Cl)c2)CC1	0	-	0	0	-	0
O=C(O)CCCCCNC(=O)/C=C/c1ccco1	0	0	0	0	0	?
CCc1ccc(NC(=O)CSc2nc3n[nH]c(C)c3c(=N)n2-c2ccccc2C)cc1	89µM	-	0	0	-	0
Cc1ccc2c(c1)C(=O)OC(C(=O)Nc1ccc(C(=O)O)cc1)C2 (stereo unspecified)	89µM	-	0	0	-	0
CN(C)c1ccc(-c2nccc(Nc3ccc(F)cc3)n2)cc1	-	-	-	0	-	-
N#Cc1sc2nc(-c3ccccc3)cc(-c3ccco3)c2c1N	0.794µM	-99.9	8.91µM	50.1µM	35.5µM	39.8µM
Cc1ncsc1CCOC(=O)c1ccc(N2CCOCC2)c([N+](=O)[O-])c1	0	0	0	0	0	0
CN(CC(=O)Nc1ccccc1Br)C(=O)C(Cc1ccccc1)NC(=O)c1ccccc1 (stereo unspecified)	0	0	0	0	0	0
CCCC[C@@H]1CNC(=O)C(=O)N1CCCC	-	0	-	-	0	-
Cc1ccc(CCNc2ncnc(Cl)c2N)cc1	0	0	0	0	0	-
O=C(O)CN(CC(=O)O)Cc1cc2c(-c3ccccc3C(=O)O)c3cc(CN(CC(=O)O)CC(=O)O)c(=O)cc-3oc2cc1O	-	-	-	7.1µM	-	-
Cc1cccc(NC(=O)CN2C(=O)S/C(=C\c3ccc(O)c([N+](=O)[O-])c3)C2=O)c1	0	?	?	0	?	?
O=C(O)c1ccc(CN2C(=O)c3ccc(C(=O)O)cc3C2=O)cc1	0	-58.0	0	0	0	0
COc1ccc(-c2cc(=O)c3c(O)cc(O)c(-c4cc(-c5cc(=O)c6c(O)cc(OC)cc6o5)ccc4OC)c3o2)cc1	-	-	-	0	-	-
